# Assay results reported in PMC11062922 (Nature Chemical Biology, 2023).
# Where two headings read alike, the source gives them in different places.
# Test system: PKN1
# Conditions: read-out: apparent Kd, n = 1
substance,measurement,setting,value
Lestaurtinib,potency estimated from few doses,"compound concentrations:100 nM and 1000 nM (sheet 'Lestaurtinib' of Supplementary Table 1),run:Lestaurtinib_02364_R2,Plate:MR002",487 nM
same,potency estimated from few doses,"compound concentrations:100 nM and 1000 nM (sheet 'Lestaurtinib' of Supplementary Table 1),run:Lestaurtinib_02364_R3,Plate:MR002",408 nM
same,potency estimated from few doses,"compound concentrations:100 nM and 1000 nM (sheet 'Lestaurtinib' of Supplementary Table 1),run:Lestaurtinib_02367_R1,Plate:MR003",440 nM
same,potency estimated from few doses,"compound concentrations:100 nM and 1000 nM (sheet 'Lestaurtinib' of Supplementary Table 1),run:Lestaurtinib_02367_R2,Plate:MR003",488 nM
same,potency estimated from few doses,"compound concentrations:100 nM and 1000 nM (sheet 'Lestaurtinib' of Supplementary Table 1),run:Lestaurtinib_02381_R1,Plate:MR004",350 nM
same,potency estimated from few doses,"compound concentrations:100 nM and 1000 nM (sheet 'Lestaurtinib' of Supplementary Table 1),run:Lestaurtinib_02381_R2,Plate:MR004",390 nM
same,potency estimated from few doses,"compound concentrations:100 nM and 1000 nM (sheet 'Lestaurtinib' of Supplementary Table 1),run:Lestaurtinib_02381_R3,Plate:MR004",242 nM
same,potency estimated from few doses,"compound concentrations:100 nM and 1000 nM (sheet 'Lestaurtinib' of Supplementary Table 1),run:Lestaurtinib_02407_R1,Plate:MR005",519 nM
same,potency estimated from few doses,"compound concentrations:100 nM and 1000 nM (sheet 'Lestaurtinib' of Supplementary Table 1),run:Lestaurtinib_02422_R1,Plate:MR006",327 nM
same,potency estimated from few doses,"compound concentrations:100 nM and 1000 nM (sheet 'Lestaurtinib' of Supplementary Table 1),run:Lestaurtinib_02422_R2,Plate:MR006",52.5 nM
same,potency estimated from few doses,"compound concentrations:100 nM and 1000 nM (sheet 'Lestaurtinib' of Supplementary Table 1),run:Lestaurtinib_02437_R1,Plate:MR007",578 nM
same,potency estimated from few doses,"compound concentrations:100 nM and 1000 nM (sheet 'Lestaurtinib' of Supplementary Table 1),run:Lestaurtinib_02437_R2,Plate:MR007",490 nM
same,potency estimated from few doses,"compound concentrations:100 nM and 1000 nM (sheet 'Lestaurtinib' of Supplementary Table 1),run:Lestaurtinib_02438_R1,Plate:MR008",516 nM
same,potency estimated from few doses,"compound concentrations:100 nM and 1000 nM (sheet 'Lestaurtinib' of Supplementary Table 1),run:Lestaurtinib_02438_R2,Plate:MR008",520 nM
same,potency estimated from few doses,"compound concentrations:100 nM and 1000 nM (sheet 'Lestaurtinib' of Supplementary Table 1),run:Lestaurtinib_02438_R3,Plate:MR008",483 nM
same,potency estimated from few doses,"compound concentrations:100 nM and 1000 nM (sheet 'Lestaurtinib' of Supplementary Table 1),run:Lestaurtinib_02443_R1,Plate:MR009",429 nM
same,potency estimated from few doses,"compound concentrations:100 nM and 1000 nM (sheet 'Lestaurtinib' of Supplementary Table 1),run:Lestaurtinib_02443_R2,Plate:MR009",415 nM
same,potency estimated from few doses,"compound concentrations:100 nM and 1000 nM (sheet 'Lestaurtinib' of Supplementary Table 1),run:Lestaurtinib_02443_R3,Plate:MR009",397 nM
same,potency estimated from few doses,"compound concentrations:100 nM and 1000 nM (sheet 'Lestaurtinib' of Supplementary Table 1),run:Lestaurtinib_02473_R1,Plate:MR010",430 nM
same,potency estimated from few doses,"compound concentrations:100 nM and 1000 nM (sheet 'Lestaurtinib' of Supplementary Table 1),run:Lestaurtinib_02473_R2,Plate:MR010",385 nM
same,potency estimated from few doses,"compound concentrations:100 nM and 1000 nM (sheet 'Lestaurtinib' of Supplementary Table 1),run:Lestaurtinib_02482_R1,Plate:MR011",508 nM
same,potency estimated from few doses,"compound concentrations:100 nM and 1000 nM (sheet 'Lestaurtinib' of Supplementary Table 1),run:Lestaurtinib_02482_R2,Plate:MR011",460 nM
same,potency estimated from few doses,"compound concentrations:100 nM and 1000 nM (sheet 'Lestaurtinib' of Supplementary Table 1),run:Lestaurtinib_02482_R3,Plate:MR011",432 nM
same,potency estimated from few doses,"compound concentrations:100 nM and 1000 nM (sheet 'Lestaurtinib' of Supplementary Table 1),run:Lestaurtinib_02487_R3,Plate:MR012",500 nM
same,potency estimated from few doses,"compound concentrations:100 nM and 1000 nM (sheet 'Lestaurtinib' of Supplementary Table 1),run:Lestaurtinib_02496_R1,Plate:MR013",473 nM
same,potency estimated from few doses,"compound concentrations:100 nM and 1000 nM (sheet 'Lestaurtinib' of Supplementary Table 1),run:Lestaurtinib_02496_R2,Plate:MR013",455 nM
same,potency estimated from few doses,"compound concentrations:100 nM and 1000 nM (sheet 'Lestaurtinib' of Supplementary Table 1),run:Lestaurtinib_02496_R3,Plate:MR013",459 nM
same,potency estimated from few doses,"compound concentrations:100 nM and 1000 nM (sheet 'Lestaurtinib' of Supplementary Table 1),run:Lestaurtinib_02566_R1,Plate:MR014",512 nM
same,potency estimated from few doses,"compound concentrations:100 nM and 1000 nM (sheet 'Lestaurtinib' of Supplementary Table 1),run:Lestaurtinib_02566_R3,Plate:MR014",539 nM
same,potency estimated from few doses,"compound concentrations:100 nM and 1000 nM (sheet 'Lestaurtinib' of Supplementary Table 1),run:Lestaurtinib_02572_R1,Plate:MR015",628 nM
same,potency estimated from few doses,"compound concentrations:100 nM and 1000 nM (sheet 'Lestaurtinib' of Supplementary Table 1),run:Lestaurtinib_02572_R2,Plate:MR015",517 nM
same,potency estimated from few doses,"compound concentrations:100 nM and 1000 nM (sheet 'Lestaurtinib' of Supplementary Table 1),run:Lestaurtinib_02572_R3,Plate:MR015",559 nM
same,potency estimated from few doses,"compound concentrations:100 nM and 1000 nM (sheet 'Lestaurtinib' of Supplementary Table 1),run:Lestaurtinib_02577_R2,Plate:MR016",613 nM
same,potency estimated from few doses,"compound concentrations:100 nM and 1000 nM (sheet 'Lestaurtinib' of Supplementary Table 1),run:Lestaurtinib_02577_R3,Plate:MR016",470 nM
same,potency estimated from few doses,"compound concentrations:100 nM and 1000 nM (sheet 'Lestaurtinib' of Supplementary Table 1),run:Lestaurtinib_02584_R1,Plate:MR017",493 nM
same,potency estimated from few doses,"compound concentrations:100 nM and 1000 nM (sheet 'Lestaurtinib' of Supplementary Table 1),run:Lestaurtinib_02584_R2,Plate:MR017",437 nM
same,potency estimated from few doses,"compound concentrations:100 nM and 1000 nM (sheet 'Lestaurtinib' of Supplementary Table 1),run:Lestaurtinib_02584_R3,Plate:MR017",508 nM
same,potency estimated from few doses,"compound concentrations:100 nM and 1000 nM (sheet 'Lestaurtinib' of Supplementary Table 1),run:Lestaurtinib_02601_R1,Plate:MR018",580 nM
same,potency estimated from few doses,"compound concentrations:100 nM and 1000 nM (sheet 'Lestaurtinib' of Supplementary Table 1),run:Lestaurtinib_02601_R2,Plate:MR018",523 nM
same,potency estimated from few doses,"compound concentrations:100 nM and 1000 nM (sheet 'Lestaurtinib' of Supplementary Table 1),run:Lestaurtinib_02601_R3,Plate:MR018",615 nM
same,potency estimated from few doses,"compound concentrations:100 nM and 1000 nM (sheet 'Lestaurtinib' of Supplementary Table 1),run:Lestaurtinib_02606_R3,Plate:MR019",534 nM
same,potency estimated from few doses,"compound concentrations:100 nM and 1000 nM (sheet 'Lestaurtinib' of Supplementary Table 1),run:Lestaurtinib_02624_R1,Plate:MR020",496 nM
